Measurements published in PubChem BioAssay (EPA / NIEHS).
Where “and” joins values, the source holds several entries; their conditions need not be identical. Equal values may be shown once. More than one record can exist for a structure, and the calls need not agree. Calls of active or inactive are those of the source. Rule for the calls: active = hit-call score of the fitted dose curve at least 0.9, where 1 is the maximum; inactive = score below 0.9.

What was measured:
[1] = ATG_E_Box_CIS: Attagene CIS-FACTORIAL HepG2 Assay for human Enhancer Box (E-box) (AID 2282936); settings: HepG2 E-box cis-reporter transcription, actives raise or lower the signal
In short: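 HepG2 cells transiently transfected with multiplexed cis-element reporter units, dosed 24 h; reporter mRNA quantified by RT-PCR, 6-FAM labelling, HpaI digestion and capillary electrophoresis. E-box (USF1) signal fitted bidirectionally vs DMSO.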

[2] = ATG_M_61_CIS: Attagene CIS-FACTORIAL HepG2 Assay for M61 Transcription Factor (Internal Marker) (AID 2282937); settings: HepG2 Attagene CIS-FACTORIAL M61 internal marker reporter; actives raise or lower the signal
In short: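 Endogenous transcription factor activity in HepG2 is read through transiently transfected cis-element reporter units. After 24 h dosing, RNA undergoes reverse transcription, PCR and primer extension with 6-FAM before capillary electrophoresis; DMSO-referenced bidirectional fit.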

[3] = ATG_EGR_CIS: Attagene CIS-FACTORIAL HepG2 Assay for human Early Growth Response 1 (EGR1) (AID 2282938); settings: HepG2 Attagene CIS-FACTORIAL EGR reporter mRNA; actives raise or lower the signal
In short: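 Activity is taken as induction or loss of reporter mRNA versus DMSO, fitted bidirectionally. Transcripts from cis-regulated reporter units in transiently transfected HepG2 were measured after 24 h by RT-PCR with capillary electrophoresis.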

[4] = ATG_M_19_CIS: Attagene CIS-FACTORIAL HepG2 Assay for M19 Transcription Factor (Internal Marker) (AID 2282939); settings: HepG2 Attagene CIS-FACTORIAL M19 internal marker reporter; actives raise or lower the signal
In short: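 Chemical-treated HepG2 (24 h) with MRTU constructs; reporter transcripts detected by fluorescent RT-PCR fragment analysis on capillary electrophoresis. Internal background marker, DMSO as baseline.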

[5] = ATG_Ets_CIS: Attagene CIS-FACTORIAL HepG2 Assay for human Erythroblast Transformation Specific (ETS) (AID 2282941); settings: HepG2 ETS cis-reporter transcription, actives raise or lower the signal
In short: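 Human HepG2 hepatoma cells were transiently transfected with promoter-driven reporter constructs and treated for 24 hours. Reporter transcripts were quantified by RT-PCR with fluorescent primer extension; bidirectional curve fitting used DMSO as reference.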

[6] = biological target: Hepatocyte nuclear factor 3-beta (Homo sapiens) (UniProt Q9Y261); test: ATG_FoxA2_CIS: Attagene CIS-FACTORIAL HepG2 Assay for human Forkhead box A2 (FOXA2) (AID 2282942); settings: HepG2 cis-reporter transcription factor activity, 24 h; actives raise or lower the signal
In short: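 Reporter transcript induction is measured by fluorescence after capillary electrophoresis of RT-PCR products from HepG2 cells exposed 24 h. Cis-regulated reporter units report endogenous factor activity; curves fitted both directions against DMSO.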

[7] = ATG_FoxO_CIS: Attagene CIS-FACTORIAL HepG2 Assay for human Forkhead box O (FoxO) (AID 2282943); settings: HepG2 Attagene cis-reporter, FoxO element, mRNA; actives raise or lower the signal
In short: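 Read-out: fluorescence of 6-FAM-labelled reporter cDNA fragments resolved by capillary electrophoresis. Transiently transfected HepG2 cells were dosed for 24 h; activity fitted in both directions relative to DMSO controls.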

[8] = ATG_GLI_CIS: Attagene CIS-FACTORIAL HepG2 Assay for human Zinc Finger Protein GLI1 (AID 2282945); settings: HepG2, Attagene cis-factorial reporter mRNA, GLI element; actives raise or lower the signal
In short: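 Transiently transfected HepG2 cells report endogenous transcription factor activity via cis-element-driven reporter units. After 24 h compound exposure, reporter mRNA was measured by RT-PCR with capillary electrophoresis; bidirectional fitting against DMSO baseline.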

[9] = ATG_ISRE_CIS: Attagene CIS-FACTORIAL HepG2 Assay for human Interferon Regulatory Factor 1 (IRF1) binding to an Interferon-Stimulated Response Element (ISRE) (AID 2282948); settings: HepG2 ISRE cis-reporter (Attagene), mRNA transcription readout; actives raise or lower the signal
In short: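 Cell-based cis-reporter assay; HepG2; 24 h exposure; reporter mRNA by RT-PCR plus capillary electrophoresis fluorescence; activity in either direction scored relative to DMSO.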

[10] = ATG_M_32_CIS: Attagene CIS-FACTORIAL HepG2 Assay for M32 Transcription Factor (Internal Marker) (AID 2282949); settings: HepG2 Attagene cis-factorial M32 reporter, mRNA; actives raise or lower the signal;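 note: background control marker of the multiplexed CIS panel rather than a real target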
In short: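 HepG2 cells transiently transfected with multiplexed cis-regulated reporter units, dosed 24 h. Reporter mRNA quantified by RT-PCR, 6-FAM labelling, HpaI digestion and capillary electrophoresis; bidirectional fit vs DMSO.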

[11] = biological target: Hypoxia-inducible factor 1-alpha (Homo sapiens) (UniProt Q16665); test: ATG_HIF1a_CIS: Attagene CIS-FACTORIAL HepG2 Assay for human Hypoxia Inducible Factor 1 (HIF1A) (AID 2282951); settings: HepG2 Attagene cis-factorial HIF1a reporter transcription; actives raise or lower the signal
In short: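 Fluorescence intensity of capillary-separated, 6-FAM-labelled reporter amplicons gives mRNA induction in HepG2 cells carrying transfected cis-promoter reporter units; cells exposed 24 h, responses fitted up or down from DMSO.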

[12] = biological target: Heat shock factor protein 1 (Homo sapiens) (UniProt Q00613); test: ATG_HSE_CIS: Attagene CIS-FACTORIAL HepG2 Assay for human Heat Shock Transcription Factor 1 (HSE) (AID 2282953); settings: HepG2 HSE cis-reporter, Attagene RNA transcription; actives raise or lower the signal
In short: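 Liver-derived HepG2 cells carry transiently introduced multiple reporter units governed by cis promoters. Reporter RNA measured 24 h post-dose through reverse transcription, PCR amplification, fluorescent labelling and capillary electrophoresis, normalised to DMSO.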

[13] = ATG_PBREM_CIS: Attagene CIS-FACTORIAL HepG2 Assay for human Phenobarbital-responsive Enhancer Module (PBREM) (AID 2282955); settings: HepG2 PBREM cis-reporter, Attagene multiplexed transcription; actives raise or lower the signal
In short: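 Cells were transfected with cis-element reporter units and treated for 24 h, after which RNA was extracted and reporter transcripts measured by RT-PCR and capillary electrophoresis.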

[14] = ATG_GATA_CIS: Attagene CIS-FACTORIAL HepG2 Assay for human GATA Binding Protein (AID 2282944); settings: HepG2 GATA cis-element reporter, Attagene multiplex mRNA; actives raise or lower the signal
In short: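 Transfected cis-reporter HepG2 cells were treated with chemicals for 24 hours. Total RNA was then converted to cDNA, amplified with reporter-specific primers and analysed by fluorescent capillary electrophoresis, using DMSO-treated wells as baseline.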

[15] = biological target: Bile acid receptor (Homo sapiens) (UniProt Q96RI1); test: ATG_IR1_CIS: Attagene CIS-FACTORIAL HepG2 Assay for human Nuclear Receptor Subfamily 1 Group H Member 4 (NR1H4), IR1 submotif (AID 2282946); settings: IR1 reporter transcription, actives raise or lower the signal
In short: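 HepG2 cells transiently transfected with multiple cis-promoter-driven reporter units to measure endogenous transcription factor activity; 24 h exposure. Reporter mRNA read by RT-PCR, FAM labelling, HpaI digestion and capillary electrophoresis. Bidirectional fit versus DMSO.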

[16] = ATG_GRE_CIS: Attagene CIS-FACTORIAL HepG2 Assay for human Glucocorticoid Response Elements (GRE) (AID 2282947); settings: HepG2 GRE cis-reporter, Attagene multiplex mRNA; actives raise or lower the signal
In short: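 Transiently transfected HepG2 cells carrying GRE cis-reporter units (endogenous TF activity) dosed 24 h; reporter mRNA quantified by RT-PCR, 6-FAM labelling, HpaI digestion and capillary electrophoresis. Bidirectional fit versus DMSO baseline.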

[17] = ATG_MRE_CIS: Attagene CIS-FACTORIAL HepG2 Assay for human Metal Responsive Element (MRE) (AID 2282954); settings: HepG2 MRE cis-reporter transcription, Attagene multiplex; actives raise or lower the signal
In short: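 HepG2 cells transiently transfected with cis-element-driven reporter units; mRNA measured 24 h after dosing. Reporter transcripts quantified by RT-PCR, FAM labelling, HpaI digestion and capillary electrophoresis; bidirectional fit versus DMSO.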

[18] = ATG_ERE_CIS: Attagene CIS-FACTORIAL HepG2 Assay for Estrogen Response Element (ERE) (AID 2282940); settings: HepG2 ERE cis-reporter, Attagene RNA transcript; actives raise or lower the signal
In short: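 Human liver cells (HepG2) bearing transiently transfected, promoter-regulated reporter units were exposed 24 h. Reporter mRNA induction was detected by capillary electrophoresis of labelled RT-PCR products and fitted bidirectionally to DMSO.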

[19] = ATG_M_06_CIS: Attagene CIS-FACTORIAL HepG2 Assay for M06 Transcription Factor (Internal Marker) (AID 2282950); settings: HepG2 Attagene CIS-FACTORIAL M06 internal marker reporter; actives raise or lower the signal
In short: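 Cells (HepG2, transiently carrying cis-driven reporter units) receive chemical for 24 h before RNA isolation. Reporter cDNA is PCR-amplified, FAM-labelled by primer extension, HpaI-digested and sized on a capillary analyser.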

[20] = biological target: Hepatocyte nuclear factor 6 (Homo sapiens) (UniProt Q9UBC0); test: ATG_HNF6_CIS: Attagene CIS-FACTORIAL HepG2 Assay for human Hepatocyte Nuclear Factor 6 (HNF6) (AID 2282952); settings: HepG2 Attagene cis-factorial HNF6 reporter transcription; actives raise or lower the signal
In short: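 HepG2 cells transiently transfected with cis-element-driven multiple reporter transcription units, dosed 24 h; reporter mRNA quantified by RT-PCR, FAM primer extension, HpaI digestion and capillary electrophoresis; bidirectional fit versus DMSO baseline.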

Measured: AC50

Chain of Hepatocyte nuclear factor 3-beta (Homo sapiens) (Q9Y261 whole entry, looked up): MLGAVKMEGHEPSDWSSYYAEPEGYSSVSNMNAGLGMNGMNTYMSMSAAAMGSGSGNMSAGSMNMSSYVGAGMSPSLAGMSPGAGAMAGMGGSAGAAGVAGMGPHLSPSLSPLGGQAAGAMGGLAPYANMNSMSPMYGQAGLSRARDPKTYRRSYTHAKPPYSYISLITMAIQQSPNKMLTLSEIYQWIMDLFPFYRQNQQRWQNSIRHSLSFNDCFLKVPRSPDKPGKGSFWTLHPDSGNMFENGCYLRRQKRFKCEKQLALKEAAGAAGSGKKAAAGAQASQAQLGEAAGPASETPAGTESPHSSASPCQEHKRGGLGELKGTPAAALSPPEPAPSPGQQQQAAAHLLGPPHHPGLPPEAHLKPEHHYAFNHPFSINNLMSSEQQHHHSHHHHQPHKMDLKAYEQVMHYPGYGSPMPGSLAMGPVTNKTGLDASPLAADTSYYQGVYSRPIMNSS
Chain of Hypoxia-inducible factor 1-alpha (Homo sapiens) (Q16665 whole entry, looked up): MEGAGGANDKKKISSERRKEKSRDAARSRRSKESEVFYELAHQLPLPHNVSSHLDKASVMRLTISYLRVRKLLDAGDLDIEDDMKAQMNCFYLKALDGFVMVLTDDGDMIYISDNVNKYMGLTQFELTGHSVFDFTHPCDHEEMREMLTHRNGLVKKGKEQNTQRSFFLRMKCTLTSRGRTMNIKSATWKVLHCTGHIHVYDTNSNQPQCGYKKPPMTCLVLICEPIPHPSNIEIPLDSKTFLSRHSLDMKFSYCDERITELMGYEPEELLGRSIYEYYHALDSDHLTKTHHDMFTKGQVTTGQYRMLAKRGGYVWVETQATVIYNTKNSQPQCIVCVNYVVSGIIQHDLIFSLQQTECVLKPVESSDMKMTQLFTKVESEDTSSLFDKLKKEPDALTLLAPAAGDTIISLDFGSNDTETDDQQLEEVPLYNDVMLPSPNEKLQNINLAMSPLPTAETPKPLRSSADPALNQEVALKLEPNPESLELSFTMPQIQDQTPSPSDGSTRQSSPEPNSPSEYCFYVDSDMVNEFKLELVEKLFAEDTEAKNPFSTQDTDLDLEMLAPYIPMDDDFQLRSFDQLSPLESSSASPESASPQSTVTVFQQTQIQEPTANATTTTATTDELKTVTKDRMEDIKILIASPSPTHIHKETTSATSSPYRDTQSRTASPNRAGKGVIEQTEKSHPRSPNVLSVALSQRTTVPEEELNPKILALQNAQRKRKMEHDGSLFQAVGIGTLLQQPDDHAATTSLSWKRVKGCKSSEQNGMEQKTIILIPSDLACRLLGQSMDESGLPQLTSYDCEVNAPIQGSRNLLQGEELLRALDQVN
Chain of Heat shock factor protein 1 (Homo sapiens) (Q00613 whole entry, looked up): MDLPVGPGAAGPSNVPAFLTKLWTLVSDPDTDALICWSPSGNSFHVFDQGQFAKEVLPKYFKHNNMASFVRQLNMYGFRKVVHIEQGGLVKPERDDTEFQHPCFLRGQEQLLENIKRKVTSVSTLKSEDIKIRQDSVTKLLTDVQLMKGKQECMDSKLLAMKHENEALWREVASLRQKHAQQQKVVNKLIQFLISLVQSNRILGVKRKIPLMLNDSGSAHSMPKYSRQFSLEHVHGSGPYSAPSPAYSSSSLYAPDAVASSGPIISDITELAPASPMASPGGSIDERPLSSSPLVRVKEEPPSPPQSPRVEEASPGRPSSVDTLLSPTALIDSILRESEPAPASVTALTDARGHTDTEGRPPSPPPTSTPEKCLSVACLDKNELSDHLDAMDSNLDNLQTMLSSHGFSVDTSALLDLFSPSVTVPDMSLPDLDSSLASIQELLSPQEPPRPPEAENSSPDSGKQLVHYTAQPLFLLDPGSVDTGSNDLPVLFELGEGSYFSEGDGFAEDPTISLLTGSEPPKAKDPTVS
Chain of Bile acid receptor (Homo sapiens) (Q96RI1 whole entry, looked up): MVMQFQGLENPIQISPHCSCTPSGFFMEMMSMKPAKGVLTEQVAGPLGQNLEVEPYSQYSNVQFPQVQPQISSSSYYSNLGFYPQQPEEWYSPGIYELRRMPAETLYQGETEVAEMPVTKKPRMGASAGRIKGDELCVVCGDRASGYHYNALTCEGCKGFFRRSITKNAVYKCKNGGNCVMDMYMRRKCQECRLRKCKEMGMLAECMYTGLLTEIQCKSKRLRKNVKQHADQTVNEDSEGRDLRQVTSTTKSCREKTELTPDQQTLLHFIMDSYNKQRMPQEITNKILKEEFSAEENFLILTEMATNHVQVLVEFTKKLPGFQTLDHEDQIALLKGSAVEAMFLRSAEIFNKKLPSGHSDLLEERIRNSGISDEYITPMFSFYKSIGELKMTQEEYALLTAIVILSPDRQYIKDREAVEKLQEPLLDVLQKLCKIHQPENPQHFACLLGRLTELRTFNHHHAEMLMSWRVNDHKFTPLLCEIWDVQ
Chain of Hepatocyte nuclear factor 6 (Homo sapiens) (Q9UBC0 whole entry, looked up): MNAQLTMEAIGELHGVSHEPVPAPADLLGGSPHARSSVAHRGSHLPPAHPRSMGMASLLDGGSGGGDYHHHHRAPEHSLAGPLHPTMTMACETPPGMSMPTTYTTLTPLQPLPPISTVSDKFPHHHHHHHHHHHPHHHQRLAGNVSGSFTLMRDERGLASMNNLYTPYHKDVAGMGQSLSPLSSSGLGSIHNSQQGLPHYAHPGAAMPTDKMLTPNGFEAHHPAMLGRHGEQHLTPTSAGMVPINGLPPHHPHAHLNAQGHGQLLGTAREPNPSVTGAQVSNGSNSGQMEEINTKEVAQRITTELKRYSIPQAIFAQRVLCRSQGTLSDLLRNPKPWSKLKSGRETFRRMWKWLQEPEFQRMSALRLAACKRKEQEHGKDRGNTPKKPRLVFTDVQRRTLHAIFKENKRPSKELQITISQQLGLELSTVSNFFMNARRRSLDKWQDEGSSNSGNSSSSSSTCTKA

O=C(O)CCCOc1ccc(Cl)cc1Cl
not listed: [14] | [15] | [16] | [17] | [18] | [19] | [20]
inactive: all other assays above

O=C(O)C(F)(F)C(F)(F)C(F)(F)C(F)(F)C(F)(F)C(F)(F)C(F)(F)F
inactive: [1] | [3] | [4] | [5] | [6] | [7] | [14] | [8] | [9] | [10] | [11]

CCS(=O)(=O)c1cccnc1S(=O)(=O)NC(=O)Nc1nc(OC)cc(OC)n1
not listed: [2] | [18] | [19] | [20]
inactive: all other assays above

Cc1[nH]c(=O)n(C(C)(C)C)c(=O)c1Cl
active: [17] 50 µM | [13] 80.8 µM
not listed: [2] | [14] | [16] | [19] | [20]
inactive: all other assays above

CCCN(CCC)c1c([N+](=O)[O-])cc(C(F)(F)F)cc1[N+](=O)[O-]
not listed: [2] | [14] | [16] | [20]
inactive: all other assays above

CNC(=O)Oc1cccc(N=CN(C)C)c1
active: [18] 91.4 µM | [7] 70.8 µM
not listed: [2] | [14] | [16] | [17] | [20]
inactive: all other assays above

O=C1c2ccccc2C(=O)N1SC(Cl)(Cl)Cl
not listed: [2] | [14] | [16] | [20]
inactive: all other assays above

CCCN(CCOc1c(Cl)cc(Cl)cc1Cl)C(=O)n1ccnc1
active: [12] 2.61 µM | [13] 2.92 µM
inactive: [1] | [3] | [4] | [5] | [6] | [7] | [8] | [15] | [16] | [9] | [10] | [11] | [12] | [13]

COP(=S)(OC)Oc1ccc(SC)c(C)c1
active: [18] 17.7 µM | [13] 39.3 µM
not listed: [2] | [14] | [15] | [17] | [19] | [20]
inactive: all other assays above

COC(=O)c1ccccc1S(=O)(=O)NC(=O)N(C)c1nc(C)nc(OC)n1
not listed: [2] | [14] | [19] | [20]
inactive: all other assays above

O=S1OCC2C(CO1)C1(Cl)C(Cl)=C(Cl)C2(Cl)C1(Cl)Cl (configuration not stated)
active: [18] 1.72 µM
not listed: [2] | [14] | [17] | [20]
inactive: all other assays above

CCOCN(C(=O)CCl)c1c(C)cccc1CC
not listed: [2] | [14] | [15] | [17]
inactive: all other assays above

CC(C)N(C(=O)COc1nnc(C(F)(F)F)s1)c1ccc(F)cc1
active: [5] 15.6 µM | [13] 11.5 µM
not listed: [2] | [14] | [19]
inactive: all other assays above

CC(C)(C)C(O)C(Oc1ccc(Cl)cc1)n1cncn1 (configuration not stated)
inactive: [1] | [3] | [4] | [5] | [6] | [7] | [14] | [8] | [9] | [10] | [11] | [12] | [13]
active: [6] 16.9 µM | [13] 2.82 µM and 5.04 µM and 7.04 µM
